The text below walks through data of ChEMBL document CHEMBL1961873, “Compounds: GSK PKIS; Assays: Nanosyn kinase panel” (2012).

Molecules are shown by their SMILES.

Assay [1] concerns the target High affinity nerve growth factor receptor (Homo sapiens) (UniProt P04629). Particulars: at 1 µM.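 Further: each value is the mean percent inhibition of TRKA.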
For assay [2], the target named is BDNF/NT-3 growth factors receptor (Homo sapiens) (UniProt Q16620). As to conditions: at 0.1 µM.
Assay [3] shares this target. Particulars: at 1 µM.
Assay [4] has as its target NT-3 growth factor receptor (Homo sapiens) (UniProt Q16288). As to conditions: at 0.1 µM.
For assay [5] the target is unchanged. Particulars: at 1 µM.
Assay [6] has as its target T1, Tyrosine-protein kinase TXK (Homo sapiens) (UniProt P42681).
T1 sequence (whole entry): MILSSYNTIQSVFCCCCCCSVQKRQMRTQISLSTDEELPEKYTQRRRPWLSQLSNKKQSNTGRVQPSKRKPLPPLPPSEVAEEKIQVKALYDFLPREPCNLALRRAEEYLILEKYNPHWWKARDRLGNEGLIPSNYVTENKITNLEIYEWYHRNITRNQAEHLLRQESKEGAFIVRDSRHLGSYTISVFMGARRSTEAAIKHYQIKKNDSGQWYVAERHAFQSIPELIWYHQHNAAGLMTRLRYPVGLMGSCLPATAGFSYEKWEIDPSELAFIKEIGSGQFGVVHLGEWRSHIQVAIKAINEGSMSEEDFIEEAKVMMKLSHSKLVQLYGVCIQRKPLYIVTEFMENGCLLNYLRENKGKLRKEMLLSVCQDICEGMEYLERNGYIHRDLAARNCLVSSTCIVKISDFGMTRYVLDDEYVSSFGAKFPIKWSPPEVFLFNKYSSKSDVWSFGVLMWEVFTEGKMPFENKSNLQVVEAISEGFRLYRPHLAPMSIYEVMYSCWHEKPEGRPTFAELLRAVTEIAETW
As to conditions: at 0.1 µM.

Assay [7] deals with T1, Tyrosine-protein kinase TXK (Homo sapiens). As to conditions: at 1 µM.
Assay [8] addresses Non-receptor tyrosine-protein kinase TYK2 (Homo sapiens) (UniProt P29597). Particulars: at 0.1 µM.
Assay [9] concerns the target T2, Dual specificity protein kinase TTK (Homo sapiens) (UniProt P33981).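 Further: reported figures are mean TTK inhibition at 1 µM.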
T2 sequence (whole entry): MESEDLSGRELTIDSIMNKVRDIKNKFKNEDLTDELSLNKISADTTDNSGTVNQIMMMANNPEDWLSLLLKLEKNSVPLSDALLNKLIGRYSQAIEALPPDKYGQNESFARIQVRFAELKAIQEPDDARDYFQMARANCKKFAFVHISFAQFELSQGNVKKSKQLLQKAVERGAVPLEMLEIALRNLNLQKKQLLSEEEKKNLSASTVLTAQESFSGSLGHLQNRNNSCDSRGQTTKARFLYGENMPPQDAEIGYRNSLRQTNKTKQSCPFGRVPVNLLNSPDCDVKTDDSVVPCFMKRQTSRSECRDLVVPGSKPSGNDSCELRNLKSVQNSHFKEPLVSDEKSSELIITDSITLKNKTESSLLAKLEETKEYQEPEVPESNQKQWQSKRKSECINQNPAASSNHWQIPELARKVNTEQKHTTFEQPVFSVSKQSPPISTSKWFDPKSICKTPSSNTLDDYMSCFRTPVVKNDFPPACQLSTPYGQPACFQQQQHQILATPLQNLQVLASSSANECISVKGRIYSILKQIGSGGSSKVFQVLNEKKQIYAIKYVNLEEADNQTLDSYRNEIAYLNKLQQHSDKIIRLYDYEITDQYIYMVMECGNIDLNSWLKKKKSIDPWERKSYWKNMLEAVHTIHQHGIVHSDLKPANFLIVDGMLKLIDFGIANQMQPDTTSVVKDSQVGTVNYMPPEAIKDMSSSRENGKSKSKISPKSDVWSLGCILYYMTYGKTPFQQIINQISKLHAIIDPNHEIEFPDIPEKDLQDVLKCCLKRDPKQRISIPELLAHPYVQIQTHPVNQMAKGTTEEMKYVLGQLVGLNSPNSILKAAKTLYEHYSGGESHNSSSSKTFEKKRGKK
Particulars: at 1 µM.

The target of assay [10] is T3, Aurora kinase A (Homo sapiens) (UniProt O14965).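 Further: each reported value is a mean percent inhibition of Aurora-A.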
T3 sequence (whole entry): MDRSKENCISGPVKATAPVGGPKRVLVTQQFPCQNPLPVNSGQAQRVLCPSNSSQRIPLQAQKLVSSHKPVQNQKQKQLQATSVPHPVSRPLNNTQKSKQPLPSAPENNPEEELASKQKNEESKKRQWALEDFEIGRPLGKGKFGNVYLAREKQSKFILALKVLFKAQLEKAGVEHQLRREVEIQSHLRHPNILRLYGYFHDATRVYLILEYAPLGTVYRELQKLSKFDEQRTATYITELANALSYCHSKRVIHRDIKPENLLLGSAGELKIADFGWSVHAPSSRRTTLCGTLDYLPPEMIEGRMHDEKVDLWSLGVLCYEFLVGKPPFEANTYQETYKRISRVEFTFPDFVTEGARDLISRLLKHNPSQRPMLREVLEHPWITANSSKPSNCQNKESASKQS
As to conditions: at 0.1 µM.

Chain of NT-3 growth factor receptor (Homo sapiens) (Q16288 32-839 limits assumed): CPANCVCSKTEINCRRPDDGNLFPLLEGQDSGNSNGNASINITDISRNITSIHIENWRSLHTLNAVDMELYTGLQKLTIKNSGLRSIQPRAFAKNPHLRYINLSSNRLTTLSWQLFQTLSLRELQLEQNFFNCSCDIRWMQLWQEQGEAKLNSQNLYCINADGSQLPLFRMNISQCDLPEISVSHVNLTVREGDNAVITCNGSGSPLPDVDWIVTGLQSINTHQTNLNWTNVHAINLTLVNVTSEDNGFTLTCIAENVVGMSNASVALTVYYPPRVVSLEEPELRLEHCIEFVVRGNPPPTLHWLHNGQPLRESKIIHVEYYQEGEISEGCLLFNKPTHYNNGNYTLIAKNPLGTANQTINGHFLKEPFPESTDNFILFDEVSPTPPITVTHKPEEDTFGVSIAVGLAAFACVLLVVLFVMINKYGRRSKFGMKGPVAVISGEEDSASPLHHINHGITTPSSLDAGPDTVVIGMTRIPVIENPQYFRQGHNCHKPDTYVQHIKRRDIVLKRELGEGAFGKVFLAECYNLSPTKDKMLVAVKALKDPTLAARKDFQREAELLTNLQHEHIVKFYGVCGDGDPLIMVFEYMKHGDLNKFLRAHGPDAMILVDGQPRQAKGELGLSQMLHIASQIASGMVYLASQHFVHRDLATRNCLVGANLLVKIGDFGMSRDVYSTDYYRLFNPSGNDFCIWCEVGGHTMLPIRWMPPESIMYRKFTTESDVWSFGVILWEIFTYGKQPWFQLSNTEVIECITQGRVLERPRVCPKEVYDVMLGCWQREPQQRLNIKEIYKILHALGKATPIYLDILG
Chain of Non-receptor tyrosine-protein kinase TYK2 (Homo sapiens) (P29597 whole entry): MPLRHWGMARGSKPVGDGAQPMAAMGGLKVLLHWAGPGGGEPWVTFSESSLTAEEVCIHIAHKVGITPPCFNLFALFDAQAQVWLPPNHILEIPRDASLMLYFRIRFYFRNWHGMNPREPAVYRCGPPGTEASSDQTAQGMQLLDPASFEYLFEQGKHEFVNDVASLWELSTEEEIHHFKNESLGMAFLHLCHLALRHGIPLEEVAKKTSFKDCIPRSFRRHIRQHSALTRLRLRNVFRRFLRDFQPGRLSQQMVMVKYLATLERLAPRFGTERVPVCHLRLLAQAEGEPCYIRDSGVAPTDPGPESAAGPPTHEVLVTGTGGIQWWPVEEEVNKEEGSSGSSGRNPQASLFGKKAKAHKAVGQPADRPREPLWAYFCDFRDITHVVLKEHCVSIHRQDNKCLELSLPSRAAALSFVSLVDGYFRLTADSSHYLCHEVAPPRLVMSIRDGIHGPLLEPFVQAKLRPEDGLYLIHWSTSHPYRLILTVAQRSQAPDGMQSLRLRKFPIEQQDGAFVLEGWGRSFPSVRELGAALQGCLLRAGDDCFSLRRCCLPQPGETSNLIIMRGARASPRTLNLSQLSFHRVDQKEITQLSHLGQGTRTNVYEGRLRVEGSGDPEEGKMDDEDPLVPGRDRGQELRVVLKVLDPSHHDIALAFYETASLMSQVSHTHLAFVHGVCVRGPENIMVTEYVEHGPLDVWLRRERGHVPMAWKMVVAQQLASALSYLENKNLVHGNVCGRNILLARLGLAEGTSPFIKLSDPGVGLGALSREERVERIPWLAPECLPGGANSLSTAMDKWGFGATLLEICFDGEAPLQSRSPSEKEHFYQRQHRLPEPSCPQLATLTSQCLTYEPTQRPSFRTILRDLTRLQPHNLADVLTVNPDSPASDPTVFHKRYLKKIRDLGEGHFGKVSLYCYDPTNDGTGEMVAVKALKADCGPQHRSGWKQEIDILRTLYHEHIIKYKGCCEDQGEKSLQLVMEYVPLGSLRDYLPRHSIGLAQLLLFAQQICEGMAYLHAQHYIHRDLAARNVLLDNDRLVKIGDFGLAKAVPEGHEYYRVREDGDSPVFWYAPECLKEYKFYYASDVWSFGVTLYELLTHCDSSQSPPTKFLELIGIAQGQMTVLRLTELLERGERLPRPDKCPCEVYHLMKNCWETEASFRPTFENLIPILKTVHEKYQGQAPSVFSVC
Chain of High affinity nerve growth factor receptor (Homo sapiens) (P04629 33-796 limits assumed): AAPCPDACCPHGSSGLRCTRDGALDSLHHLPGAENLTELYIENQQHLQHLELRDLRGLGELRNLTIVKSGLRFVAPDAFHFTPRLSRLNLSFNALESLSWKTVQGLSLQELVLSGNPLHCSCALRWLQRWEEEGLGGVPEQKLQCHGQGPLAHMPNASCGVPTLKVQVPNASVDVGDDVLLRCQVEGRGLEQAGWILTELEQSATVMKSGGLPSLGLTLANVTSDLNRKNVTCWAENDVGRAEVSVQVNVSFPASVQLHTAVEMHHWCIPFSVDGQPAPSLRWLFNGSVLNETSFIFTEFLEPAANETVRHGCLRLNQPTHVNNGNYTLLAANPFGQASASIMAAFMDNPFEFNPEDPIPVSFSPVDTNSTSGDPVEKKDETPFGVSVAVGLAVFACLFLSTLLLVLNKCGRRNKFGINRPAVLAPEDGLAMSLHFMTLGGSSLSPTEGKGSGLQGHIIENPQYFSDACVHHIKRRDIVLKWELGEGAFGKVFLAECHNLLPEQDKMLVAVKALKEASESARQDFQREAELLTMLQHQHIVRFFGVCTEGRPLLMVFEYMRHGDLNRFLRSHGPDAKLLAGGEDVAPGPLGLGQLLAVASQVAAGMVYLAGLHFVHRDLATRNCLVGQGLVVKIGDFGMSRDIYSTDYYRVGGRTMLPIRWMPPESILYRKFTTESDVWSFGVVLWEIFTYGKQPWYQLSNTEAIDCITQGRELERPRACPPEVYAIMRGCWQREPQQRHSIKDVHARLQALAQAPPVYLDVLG
Chain of BDNF/NT-3 growth factors receptor (Homo sapiens) (Q16620 32-822 limits assumed): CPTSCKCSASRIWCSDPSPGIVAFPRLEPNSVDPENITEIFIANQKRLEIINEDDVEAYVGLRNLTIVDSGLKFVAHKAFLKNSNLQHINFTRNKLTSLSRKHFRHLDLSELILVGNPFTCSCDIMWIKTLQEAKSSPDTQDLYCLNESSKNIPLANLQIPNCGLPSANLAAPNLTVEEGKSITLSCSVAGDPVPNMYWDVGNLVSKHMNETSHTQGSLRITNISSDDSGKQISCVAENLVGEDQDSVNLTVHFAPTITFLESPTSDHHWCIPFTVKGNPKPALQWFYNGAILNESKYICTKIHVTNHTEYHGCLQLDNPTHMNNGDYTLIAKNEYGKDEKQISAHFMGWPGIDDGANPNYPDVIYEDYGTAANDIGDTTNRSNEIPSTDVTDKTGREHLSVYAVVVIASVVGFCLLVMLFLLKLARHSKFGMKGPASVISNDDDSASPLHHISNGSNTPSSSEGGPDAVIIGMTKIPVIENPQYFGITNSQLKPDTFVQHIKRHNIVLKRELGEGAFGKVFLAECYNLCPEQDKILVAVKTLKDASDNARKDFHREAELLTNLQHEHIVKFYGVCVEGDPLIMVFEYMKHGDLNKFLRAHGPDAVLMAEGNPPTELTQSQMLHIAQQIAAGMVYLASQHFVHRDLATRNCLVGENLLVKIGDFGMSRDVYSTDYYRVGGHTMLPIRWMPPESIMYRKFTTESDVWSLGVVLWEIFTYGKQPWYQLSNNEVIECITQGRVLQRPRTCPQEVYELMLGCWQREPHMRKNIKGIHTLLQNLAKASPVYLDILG

For orientation: inhibition means the relative decrease from the control value, in per cent. For `COc1cc(Nc2nccc(-c3cnn4ncccc34)n2)cc(OC)c1`, the inhibition in assay [1] came out at 26.7%; in assay [2], 5.6%; in assay [3], 39.5%; in assay [4], 9.63%; in assay [5] it was 45.6%; in assay [6], 5.79%. Besides, the inhibition is 31.4% in [7], 4.29% in assay [8], 15.4% in assay [9] and 20.9% in assay [10].
Turning to `C[C@@H](Oc1cc(-n2cnc3ccc(OC[C@@H](O)CO)cc32)sc1C(N)=O)c1ccccc1Cl`, the inhibition was found to be 3.73% in [1]; 1.11% in assay [2]; 14.7% in assay [3]; 3.59% in assay [4]; 29.4% in [5]; 0.37% in assay [6]. The inhibition in assay [7] is 3.1%; in assay [8], 3.13%; in assay [9] it was 1.94%; in [10], -0.94%.
As for `Nc1nccc(-c2c(-c3ccc(F)cc3)nn3cc(C(F)(F)F)ccc23)n1`, the inhibition is -4.55% in [1]; 0.39% in [2]; 0.48% in [3]; 0.11% in [4]; 1.1% in [5]; 0.11% in assay [6]. For the same molecule, the inhibition in assay [7] is 6.52%; in assay [8] it was -4.56%; in assay [9] it was 4.23%; in [10], 0.97%.
Take `Cc1ccc2c(-c3ccnc(Nc4ccc5c(c4)OCCO5)n3)c(-c3ccc(C(F)(F)F)cc3)nn2n1`: the inhibition in [1] is -4.22%; in assay [2], -1.22%; in [3], 0.09%; in [4] it was 3.63%; in assay [5] it was -0.97%; in [6] it was -1.11%. In addition, the inhibition in assay [7] was 2.6%; in [8], -0.28%; in assay [9], 4.26%; in assay [10] it was 3.93%.
Take `CCn1c(-c2nonc2N)nc2ccc(F)cc21`: the inhibition in [1] was found to be 2.84%; in assay [2] it was 4.03%; in assay [3] it was 4.23%; in [4], 3.74%; in assay [5], 4.75%; in assay [6] it was 1.94%. In addition, the inhibition is 0.47% in [7], -3.66% in assay [8], 11.6% in assay [9] and 3.17% in assay [10].
Take `CC(C)c1ccc(Nc2nccc(-c3cnn4ncccc34)n2)cc1`: the inhibition in assay [1] was 7.94%; in assay [2], 2.01%; in assay [3] it was 6.18%; in [4], 3.36%; in assay [5], 9.1%; in [6], 1.69%. The inhibition in assay [7] was 3.04%; in [8], -0.82%; in assay [9], 22.2%; in assay [10], 6.2%.
In the case of `c1ccc(Nc2ncc(-c3ccccc3)o2)cc1`, the inhibition amounted to 6.98% in assay [1]; 2.68% in assay [2]; 9.78% in [3]; 4.23% in assay [4]; 8.89% in assay [5]; 2.01% in assay [6]. Moreover, the inhibition in assay [7] is 6.4%; in [8], -2.68%; in assay [9] it was 16.1%; in assay [10], 2.24%.
Regarding `COc1cc(/C=N/Nc2ncnc3c2cnn3C(C)C)ccc1O`, the inhibition in [1] turned out to be 8.39%; in assay [2] it was 4.28%; in assay [3], 31.4%; in assay [4] it was 3.32%; in assay [5], 29.1%; in assay [6], 3.5%. For the same molecule, the inhibition in [7] was found to be 14.1%; in assay [8] it was 0.13%; in assay [9], 2.81%; in assay [10], 3.73%.
Consider `Cc1nc(-c2ccccc2)n2nc(NCCCN3CCOCC3)ncc12`, for which the inhibition in assay [1] came out at 5.06%; in assay [2], 1.8%; in [3], 3.5%; in assay [4], 2.73%; in assay [5], 2.25%; in assay [6], 4.46%. The inhibition in assay [7] is 3.59%; in assay [8], -3.48%; in [9], 5.84%; in assay [10] it was 3.52%.
For the molecule `COC(=O)c1cncc(/C=C/c2c(C)cc(O)cc2C)c1`, the inhibition in assay [1] was found to be 0.47%; in [2], 2.4%; in [3] it was 4.35%; in assay [4] it was 2%; in assay [5] it was 6.12%; in assay [6], 4.44%. Moreover, the inhibition in assay [7] is 22.5%; in [8] it was -4.1%; in assay [9], 1.18%; in assay [10], 2.33%.
Turning to `CCCN1CCCC(c2ccc(Nc3nc(Nc4cc(F)ccc4C(N)=O)c4cc[nH]c4n3)c(OC)c2)C1` (stereo not given), the inhibition in assay [1] turned out to be 5.65%; in assay [2] it was 4.46%; in [3], 6.11%; in assay [4] it was 3.36%; in [5], 5.51%; in assay [6], 3.48%. Besides, the inhibition in assay [7] is 6.47%; in [8] it was -2.19%; in assay [9], 79.6%; in [10], 1.81%.
`COc1ccc2ncnc(Nc3ccc(OCc4ccccc4)cc3)c2c1`: the inhibition in assay [1] is 1.61%; in assay [2], 2.59%; in assay [3], 2.63%; in assay [4], -0.03%; in assay [5] it was 0.85%; in [6], 2.73%. In addition, the inhibition in [7] is 3.98%; in [8] it was -2.4%; in [9] it was 4.18%; in assay [10], 1.97%.
As for `O=S(=O)(CCOCc1ccc(-c2ccc3ncnc(Nc4ccc(OCc5cccc(F)c5)c(Cl)c4)c3c2)o1)c1ccccc1`, the inhibition was 3.9% in assay [1]; 2.42% in [2]; 2.72% in assay [3]; 0.35% in assay [4]; 0.31% in [5]; -0.26% in assay [6]. Also, the inhibition in assay [7] was 2.63%; in [8], -3.63%; in assay [9], 11%; in [10], 1.6%.
Turning to `CC(C)c1ccc2c(c1)NC(=O)/C2=N/Nc1ccc(S(N)(=O)=O)cc1`, the inhibition in assay [1] was determined as 26.1%; in [2], 4.87%; in assay [3] it was 31.5%; in assay [4], 7.71%; in assay [5] it was 34.9%; in assay [6], 1.51%. Moreover, the inhibition is 3.5% in [7], 0.63% in [8], 3.55% in assay [9] and 1.5% in assay [10].
With `CS(=O)(=O)Nc1cccc(-c2ccc3c(NC(=O)C4CC4)n[nH]c3c2)c1`, the inhibition in assay [1] was 2.02%; in assay [2] it was 0.05%; in [3], 0.23%; in assay [4] it was -0.22%; in assay [5], 5.08%; in assay [6], -1.12%. Further, the inhibition in [7] was 2.67%; in [8], 0.85%; in [9] it was 5.01%; in assay [10], 2.68%.
Turning to `NS(=O)(=O)c1ccc(N/N=C2\C(=O)Nc3ccc(Cl)cc32)cc1`, the inhibition is 17.9% in [1]; 5.72% in [2]; 34.7% in [3]; 9.02% in assay [4]; 42.3% in assay [5]; 3.22% in assay [6]. The inhibition in assay [7] is 4.96%; in assay [8], -4.4%; in assay [9], 45.1%; in assay [10], 3.86%.
